# PubChem BioAssay (NCATS)
# Results filed as inconclusive are left out. Unmarked numbers belong to inactive results. The source made the active and inactive calls. Unless noted, calls come from the whole dose curve; as a rule, active = well fitted curve in the direction sought with a large enough effect; inconclusive = small, poorly fitted or top-dose-only effect, or another doubt; inactive = no such curve, though single readings can be large; an effect the other way counts as inactive or inconclusive.
# Key:
# [1] = biological target: ATP-dependent 6-phosphofructokinase (Trypanosoma brucei brucei) (UniProt O15648); experiment: qHTS Assay to Find Inhibitors of T. brucei phosphofructokinase: hit validation (AID 492961);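 note: luminescence reports ADP formed as PFK phosphorylates fructose-6-phosphate with ATP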
# Procedure, shortened: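 Percent activity derived from corrected luminescence, normalized between 0x and 1x enzyme controls, then fitted to concentration-response curves. Conditions: 1.25 nM PFK, 0.1 mM ATP, 0.5 mM F6P, 45 min RT.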
# [2] = biological target: Ubiquitin carboxyl-terminal hydrolase 1 (Homo sapiens) (UniProt O94782); experiment: Inhibitors of USP1/UAF1: Pilot qHTS (AID 504865);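 note: rhodamine fluorescence freed from ubiquitin-rhodamine substrate followed over time; top concentration of the series differs between compounds; nearly all actives have a fitted effect of over 35% in size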
# Procedure, shortened: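 USP1/UAF1 complex (1nM) preincubated with compound 15 min at room temperature, then Ub-Rho substrate (150nM final) added. Fluorescence read kinetically at 480/540 nm, 6 reads every 60 seconds. Buffer: 50mM HEPES pH 7.8, 0.5mM EDTA, 0.1 mg/ml BSA, 1mM TCEP, 0.01% Tween-20.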
# [3] = biological target: Luciferin 4-monooxygenase (Photinus pyralis) (UniProt P08659); experiment: Biochemical firefly luciferase enzyme assay for NPC (AID 624030);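 note: purified P. pyralis luciferase at 10 nM with luciferin and ATP substrate; nearly all actives have a fitted effect of over 70% in size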
# Procedure, shortened: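 Counter-screen for direct inhibition of the luciferase enzyme by approved-drug library compounds, run at 10 nM enzyme in 50 mM Tris acetate (final). Luminescence was read within 5 min of enzyme-buffer addition and normalized to PTC124 versus DMSO (0%).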
# [4] = S16 Schwann cell PMP22 intronic element firefly luciferase assay (AID 624032); note: potency is the fitted concentration of half-maximal effect; nearly all actives have a fitted effect of over 30% in size
# Procedure, shortened: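 Rat S16 Schwann cells stably carrying a PMP22 intronic element-driven Fluc reporter were seeded overnight, then exposed to compounds for 24 h at 37 °C. Luminescence was normalized to PTC124 (positive control) and DMSO (0% activity).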
# [5] = S16 Schwann cell PMP22 intronic element beta-lactamase assay (AID 624044; calls by dose curve; note: potency is the fitted concentration of half-maximal effect; nearly all actives have a fitted effect of over 15% in size)
# Procedure, shortened: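 Beta-lactamase reporter under a PMP22 intronic regulatory element in stable S16 rat Schwann cells; 24 h compound exposure. 460 nm blue signal normalized between DMSO (0%) and potassium clavulanate, with 535 nm FRET tracking viability; curves classed by r2 and response.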
# Furin (Homo sapiens) = Furin (Homo sapiens) (UniProt P09958); experiment: Furin counterscreen qHTS for Zika virus inhibitors (AID 1347149);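 note: purified recombinant full-length human furin enzyme at 5 nM; fluorescence gain from furin cutting a BOC-RVRR-AMC peptide substrate over 15 min; top concentration of the series differs between compounds; nearly all actives have a fitted effect of over 70% in size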
# Procedure, shortened: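 Counterscreen measures cleavage of 2 microM BOC-RVRR-AMC, below its ~15 microM Km, by 5 nM full-length human furin at pH 7.0 after a 15-min compound preincubation. Inhibition derives from the 15-min fluorescence increase at 37C.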
# [6] = test system: Zika virus NS2B-NS3 protease (unlinked); experiment: Optimization of GU AMC qHTS for Zika virus inhibitors: Unlinked NS2B-NS3 protease assay (AID 1347151); note: nearly all actives have a fitted effect of over 80% in size
# Procedure, shortened: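 Noncovalent complex of NS2B hydrophilic domain and NS3 protease domain, 25 nM final, in 10 mM Tris-HCl pH 8.0, 0.01% Tween 20. AMC fluorescence change over 15 min at room temperature was fitted to a 4-parameter Hill equation.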
# [7] = Vero cells viability qHTS for Zika virus inhibitors (AID 1347167)
# Procedure, shortened: (§1)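 To flag cytotoxic protease inhibitors, viability is measured by ATP-dependent luminescence (CellTiter Glo) after cells attached overnight receive compound for 24 to 48 hours in DMEM with 4% FBS.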
# [8] = HepG2 cells viability qHTS for Zika virus inhibitors (AID 1347168); note: potency is the fitted concentration of half-maximal effect
# Procedure, shortened: as §1
# [9] = Tertiary RLuc qRT-PCR qHTS assay for Zika virus inhibitors (AID 1347169); note: potency is the fitted concentration of half-maximal effect; nearly all actives have a fitted effect of over 55% in size
# Procedure, shortened: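 Vero cells (1,000 per well) plated overnight at 37 degrees C, treated with compound in DMSO, then infected with recombinant ZIKV-RLuc (Cambodian) at MOI 1-2 for 48-72 hrs. Live-cell Renilla luciferase substrate added; luminescence read after 1-1.5 hrs.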
# [10] = qHTS profiling for inhibitors of Plasmodium falciparum proliferation (AID 504749); note: potency is the fitted concentration of half-maximal effect; nearly all actives have a fitted effect of over 60% in size; conditions: P. falciparum in erythrocytes, SYBR Green DNA, 72 h
# Procedure, shortened: (§2)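 Fluorescence of SYBR Green-bound parasite DNA, read at 485/535 nm, served as the growth measure. Infected erythrocytes were cultured with compound 72 h; artemisinin (0.29 uM) and DMSO wells defined the normalization range.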
# 3D7 = experiment: as above; conditions: P. falciparum in erythrocytes, SYBR Green DNA, 72 h; series mostly up to 28.7 µM
# Procedure, shortened: as §2
# 7G8 = experiment: as above; conditions: P. falciparum in erythrocytes, SYBR Green DNA, 72 h; series mostly up to 28.7 µM
# Procedure, shortened: as §2
# AA1029 = experiment: as above; conditions: P. falciparum in erythrocytes, SYBR Green DNA, 72 h; series mostly up to 28.7 µM
# Procedure, shortened: as §2
# AS120 = experiment: as above; conditions: P. falciparum in erythrocytes, SYBR Green DNA, 72 h; series mostly up to 28.7 µM
# Procedure, shortened: as §2
# ATS189 = experiment: as above; conditions: P. falciparum in erythrocytes, SYBR Green DNA, 72 h; series mostly up to 28.7 µM
# Procedure, shortened: as §2
# ATS95 = experiment: as above; conditions: P. falciparum in erythrocytes, SYBR Green DNA, 72 h; series mostly up to 28.7 µM
# Procedure, shortened: as §2
# C2A = experiment: as above; conditions: P. falciparum in erythrocytes, SYBR Green DNA, 72 h; series mostly up to 28.7 µM
# Procedure, shortened: as §2
# CP185 = experiment: as above; conditions: P. falciparum in erythrocytes, SYBR Green DNA, 72 h; series mostly up to 28.7 µM
# Procedure, shortened: as §2
# CP191 = experiment: as above; conditions: P. falciparum in erythrocytes, SYBR Green DNA, 72 h; series mostly up to 28.7 µM
# Procedure, shortened: as §2
# CP192 = experiment: as above; conditions: P. falciparum in erythrocytes, SYBR Green DNA, 72 h; series mostly up to 28.7 µM
# Procedure, shortened: as §2
# CP194 = experiment: as above; conditions: P. falciparum in erythrocytes, SYBR Green DNA, 72 h; series mostly up to 28.7 µM
# Procedure, shortened: as §2
# CP201 = experiment: as above; conditions: P. falciparum in erythrocytes, SYBR Green DNA, 72 h; series mostly up to 28.7 µM
# Procedure, shortened: as §2
# CP203 = experiment: as above; conditions: P. falciparum in erythrocytes, SYBR Green DNA, 72 h; series mostly up to 28.7 µM
# Procedure, shortened: as §2
# CP211 = experiment: as above; conditions: P. falciparum in erythrocytes, SYBR Green DNA, 72 h; series mostly up to 28.7 µM
# Procedure, shortened: as §2
# CP215 = experiment: as above; conditions: P. falciparum in erythrocytes, SYBR Green DNA, 72 h; series mostly up to 28.7 µM
# Procedure, shortened: as §2
# CP217 = experiment: as above; conditions: P. falciparum in erythrocytes, SYBR Green DNA, 72 h; series mostly up to 28.7 µM
# Procedure, shortened: as §2
# CP237 = experiment: as above; conditions: P. falciparum in erythrocytes, SYBR Green DNA, 72 h; series mostly up to 28.7 µM
# Procedure, shortened: as §2
# CP238 = experiment: as above; conditions: P. falciparum in erythrocytes, SYBR Green DNA, 72 h; series mostly up to 28.7 µM
# Procedure, shortened: as §2
# CP247 = experiment: as above; conditions: P. falciparum in erythrocytes, SYBR Green DNA, 72 h; series mostly up to 28.7 µM
# Procedure, shortened: as §2
# CP250 = experiment: as above; conditions: P. falciparum in erythrocytes, SYBR Green DNA, 72 h; series mostly up to 28.7 µM
# Procedure, shortened: as §2
# CP252 = experiment: as above; conditions: P. falciparum in erythrocytes, SYBR Green DNA, 72 h; series mostly up to 28.7 µM
# Procedure, shortened: as §2
# CP256 = experiment: as above; conditions: P. falciparum in erythrocytes, SYBR Green DNA, 72 h; series mostly up to 28.7 µM
# Procedure, shortened: as §2
# Sequence of Furin (Homo sapiens) (P09958 whole entry, looked up): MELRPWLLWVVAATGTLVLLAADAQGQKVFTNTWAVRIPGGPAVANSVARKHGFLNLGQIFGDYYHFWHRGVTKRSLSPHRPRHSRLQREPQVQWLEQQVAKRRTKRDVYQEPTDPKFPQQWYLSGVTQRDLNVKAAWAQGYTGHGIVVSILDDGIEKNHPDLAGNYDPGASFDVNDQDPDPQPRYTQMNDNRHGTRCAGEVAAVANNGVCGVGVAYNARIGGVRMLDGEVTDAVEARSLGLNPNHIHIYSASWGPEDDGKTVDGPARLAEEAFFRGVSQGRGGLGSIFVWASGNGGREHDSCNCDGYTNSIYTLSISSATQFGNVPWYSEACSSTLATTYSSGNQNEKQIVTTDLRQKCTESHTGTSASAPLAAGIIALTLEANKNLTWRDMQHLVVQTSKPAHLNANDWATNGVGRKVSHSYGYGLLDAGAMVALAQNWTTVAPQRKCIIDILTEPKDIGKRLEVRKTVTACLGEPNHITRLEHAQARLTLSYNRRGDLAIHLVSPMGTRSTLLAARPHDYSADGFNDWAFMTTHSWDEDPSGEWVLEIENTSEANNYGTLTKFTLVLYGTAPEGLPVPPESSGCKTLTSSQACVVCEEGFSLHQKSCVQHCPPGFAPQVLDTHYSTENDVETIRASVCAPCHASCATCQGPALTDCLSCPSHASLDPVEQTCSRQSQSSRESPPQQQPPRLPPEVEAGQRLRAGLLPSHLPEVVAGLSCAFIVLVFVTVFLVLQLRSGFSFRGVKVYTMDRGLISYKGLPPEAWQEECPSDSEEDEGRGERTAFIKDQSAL
# Sequence of Ubiquitin carboxyl-terminal hydrolase 1 (Homo sapiens) (O94782 whole entry, looked up): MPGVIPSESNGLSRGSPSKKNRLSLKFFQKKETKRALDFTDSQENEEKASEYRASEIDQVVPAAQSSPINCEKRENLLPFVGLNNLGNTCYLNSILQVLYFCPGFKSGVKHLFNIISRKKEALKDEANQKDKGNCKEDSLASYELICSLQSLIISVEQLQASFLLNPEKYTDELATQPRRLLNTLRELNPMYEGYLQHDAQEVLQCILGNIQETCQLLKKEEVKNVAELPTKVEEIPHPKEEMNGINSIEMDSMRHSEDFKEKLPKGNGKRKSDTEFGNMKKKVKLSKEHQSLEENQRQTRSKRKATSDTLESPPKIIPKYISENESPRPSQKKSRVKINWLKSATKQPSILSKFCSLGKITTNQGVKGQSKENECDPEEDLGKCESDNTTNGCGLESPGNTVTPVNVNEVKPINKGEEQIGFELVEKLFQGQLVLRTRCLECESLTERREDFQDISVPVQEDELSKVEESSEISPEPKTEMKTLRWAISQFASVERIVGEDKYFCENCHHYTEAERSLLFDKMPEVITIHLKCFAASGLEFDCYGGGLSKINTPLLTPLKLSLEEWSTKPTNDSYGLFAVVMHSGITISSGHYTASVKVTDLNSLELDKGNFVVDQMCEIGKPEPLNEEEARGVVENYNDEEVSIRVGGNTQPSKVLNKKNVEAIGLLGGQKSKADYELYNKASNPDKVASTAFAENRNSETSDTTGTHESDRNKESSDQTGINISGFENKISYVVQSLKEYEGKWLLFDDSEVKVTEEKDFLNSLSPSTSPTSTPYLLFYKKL
# Sequence of Luciferin 4-monooxygenase (Photinus pyralis) (P08659 whole entry, looked up): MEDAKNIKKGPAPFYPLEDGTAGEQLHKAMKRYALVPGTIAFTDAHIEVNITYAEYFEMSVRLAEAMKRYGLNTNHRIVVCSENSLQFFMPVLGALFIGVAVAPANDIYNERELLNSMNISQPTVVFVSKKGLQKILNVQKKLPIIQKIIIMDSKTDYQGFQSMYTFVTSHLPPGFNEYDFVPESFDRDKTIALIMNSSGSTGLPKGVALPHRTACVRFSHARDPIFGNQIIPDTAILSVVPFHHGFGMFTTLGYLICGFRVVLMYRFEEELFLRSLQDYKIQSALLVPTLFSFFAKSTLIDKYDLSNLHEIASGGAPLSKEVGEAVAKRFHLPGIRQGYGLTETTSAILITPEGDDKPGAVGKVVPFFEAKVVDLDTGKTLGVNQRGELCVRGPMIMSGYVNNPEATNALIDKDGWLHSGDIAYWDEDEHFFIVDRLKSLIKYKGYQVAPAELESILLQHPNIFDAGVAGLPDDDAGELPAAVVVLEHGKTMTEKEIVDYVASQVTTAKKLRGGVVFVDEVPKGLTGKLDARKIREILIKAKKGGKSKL
# Sequence of ATP-dependent 6-phosphofructokinase (Trypanosoma brucei brucei) (O15648 whole entry, looked up): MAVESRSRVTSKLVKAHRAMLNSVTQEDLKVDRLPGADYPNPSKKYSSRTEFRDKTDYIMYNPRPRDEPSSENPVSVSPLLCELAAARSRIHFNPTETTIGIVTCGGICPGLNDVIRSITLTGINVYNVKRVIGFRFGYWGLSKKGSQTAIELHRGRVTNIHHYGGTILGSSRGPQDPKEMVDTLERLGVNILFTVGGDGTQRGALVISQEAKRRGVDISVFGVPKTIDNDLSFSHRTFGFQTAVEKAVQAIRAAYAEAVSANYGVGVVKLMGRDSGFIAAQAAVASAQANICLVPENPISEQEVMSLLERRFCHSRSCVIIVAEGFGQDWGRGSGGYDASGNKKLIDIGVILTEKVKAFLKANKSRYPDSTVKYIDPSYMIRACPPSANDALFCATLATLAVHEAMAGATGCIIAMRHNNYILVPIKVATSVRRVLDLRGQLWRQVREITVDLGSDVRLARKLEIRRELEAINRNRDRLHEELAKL
structure (smiles),measurement,setting,value
CC(C)C[C@@H](NC(=O)[C@H](Cc1ccccc1)NC(=O)c1cnccn1)B(O)O,outcome,[1],inactive
same,Potency,[2],inactive
same,Potency,[3],inactive
same,Potency,[4],3.6 nM (active)
same,Potency,[5],12.6 nM (active)
same,Potency,Furin (Homo sapiens),inactive
same,Potency,[6],inactive
same,Potency,[7],inactive
same,Potency,[8],42.6 nM (active)
same,Potency,[9],26.9 nM (active)
same,Potency,[10]; parasite line A,89.1 nM (active)
same,Potency,[10]; parasite line B,63.1 nM (active)
same,Potency,3D7,126 nM (active)
same,Potency,7G8,31.6 nM (active)
same,Potency,AA1029,70.8 nM (active)
same,Potency,AS120,100 nM (active)
same,Potency,ATS189,112 nM (active)
same,Potency,ATS95,56.2 nM (active)
same,Potency,C2A,126 nM (active)
same,Potency,CP185,112 nM (active)
same,Potency,CP191,89.1 nM (active)
same,Potency,CP192,151 nM (active)
same,Potency,CP194,426 nM (active)
same,Potency,CP201,601 nM (active)
same,Potency,CP203,169 nM (active)
same,Potency,CP211,757 nM (active)
same,Potency,CP215,536 nM (active)
same,Potency,CP217,126 nM (active)
same,Potency,CP237,79.4 nM (active)
same,Potency,CP238,112 nM (active)
same,Potency,CP247,126 nM (active)
same,Potency,CP250,100 nM (active)
same,Potency,CP252,89.1 nM (active)
same,Potency,CP256,126 nM (active)
